Assay results reported in PubChem BioAssay (NCATS).
Inconclusive results are not listed. Activity calls are given as the source filed them. Unless noted, calls come from the whole dose curve; as a rule, active = well fitted curve in the direction sought with a large enough effect; inconclusive = small, poorly fitted or top-dose-only effect, or another doubt; inactive = no such curve, though single readings can be large; an effect the other way counts as inactive or inconclusive.

Legend:
[1] = qHTS for differential inhibitors of proliferation of Plasmodium falciparum line 7G8 (AID 1815); conditions: Plasmodium falciparum 7G8 proliferation inhibition; series mostly up to 28.7 µM;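 note: parasite growth measured after three days of incubation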
[2] = qHTS for differential inhibitors of proliferation of Plasmodium falciparum line W2 (AID 1883); conditions: Potency: Plasmodium falciparum W2 proliferation inhibition; series mostly up to 28.7 µM;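 note: potency is the fitted concentration of half-maximal effect; parasites grown with compound for 72 h before lysis and staining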
[3] = Validation screen for inhibitors of Lassa infection (AID 463096; calls by dose curve); conditions: Lassa virus infection, cell-based; series mostly up to 46.1 µM
[4] = molecular target: Luciferin 4-monooxygenase (Photinus pyralis) (UniProt P08659); test: Biochemical firefly luciferase enzyme assay for NPC (AID 624030);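 note: purified P. pyralis luciferase at 10 nM with luciferin and ATP substrate; nearly all actives have a fitted effect of over 70% in size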; conditions: purified P. pyralis luciferase, luminescence, 5 min; series mostly up to 58.6 µM
Outline: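 Direct inhibition of firefly luciferase enzyme (10 nM final, 50 mM Tris Acetate) assessed by luminescence within 5 minutes. Percent activity scaled between DMSO and PTC124 positive control, with concentration-effect curves classified by fit quality and response.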

[5] = S16 Schwann cell PMP22 intronic element firefly luciferase assay (AID 624032); conditions: S16 rat Schwann cells, PMP22 element FLuc, 24 h; series mostly up to 57.5 µM; note: nearly all actives have a fitted effect of over 30% in size; note: potency is the fitted concentration of half-maximal effect
Outline: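 Luciferase reporter of PMP22 intronic-element expression in stably transfected S16 rat Schwann cells, read by ONE-Glo luminescence after 24 h compound exposure at 37 C. Activity scaled between DMSO (0%) and positive-control PTC124; concentration-effect curves quality-classified.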

[6] = S16 Schwann cell PMP22 intronic element beta-lactamase assay (AID 624044; calls by dose curve; note: nearly all actives have a fitted effect of over 15% in size); conditions: S16 rat Schwann cells, PMP22 element beta-lactamase FRET, 24 h; series mostly up to 38.3 µM
Outline: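 Beta-lactamase reporter under a PMP22 intronic regulatory element in stable S16 rat Schwann cells; 24 h compound exposure. 460 nm blue signal normalized between DMSO (0%) and potassium clavulanate, with 535 nm FRET tracking viability; curves classed by r2 and response.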

AA1029 = test: qHTS profiling for inhibitors of Plasmodium falciparum proliferation (AID 504749); note: nearly all actives have a fitted effect of over 60% in size; note: potency is the fitted concentration of half-maximal effect; conditions: P. falciparum in erythrocytes, SYBR Green DNA, 72 h; series mostly up to 28.7 µM
Outline: (§1)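 SYBR Green fluorescence of parasite DNA, read after lysis and overnight dark incubation, measured growth over 72 h in erythrocyte culture at 0.3% parasitemia and 2.5% hematocrit. Data normalised to DMSO and 0.29 uM artemisinin, with plate-drift correction.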

CP211 = test: as above; conditions: P. falciparum in erythrocytes, SYBR Green DNA, 72 h; series mostly up to 28.7 µM
Outline: as §1

CP217 = test: as above; conditions: P. falciparum in erythrocytes, SYBR Green DNA, 72 h; series mostly up to 28.7 µM
Outline: as §1

CP252 = test: as above; conditions: P. falciparum in erythrocytes, SYBR Green DNA, 72 h; series mostly up to 28.7 µM
Outline: as §1

CP260 = test: as above; conditions: P. falciparum in erythrocytes, SYBR Green DNA, 72 h; series mostly up to 28.7 µM
Outline: as §1

CP315 = test: as above; conditions: P. falciparum in erythrocytes, SYBR Green DNA, 72 h; series mostly up to 28.7 µM
Outline: as §1

JCK = test: as above; conditions: P. falciparum in erythrocytes, SYBR Green DNA, 72 h; series mostly up to 28.7 µM
Outline: as §1

N140 = test: as above; conditions: P. falciparum in erythrocytes, SYBR Green DNA, 72 h; series mostly up to 28.7 µM
Outline: as §1

TAB165 = test: as above; conditions: P. falciparum in erythrocytes, SYBR Green DNA, 72 h; series mostly up to 28.7 µM
Outline: as §1

[7] = molecular target: Voltage-gated inwardly rectifying potassium channel KCNH2 (Homo sapiens) (UniProt Q12809); test: qHTS Assay for Small Molecule Inhibitors of the Human hERG Channel Activity (AID 588834); conditions: U2OS BacMam hERG, FluxOR thallium flux fluorescence; series mostly up to 46.1 µM;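 note: lower thallium flux fluorescence means stronger hERG block; nearly all actives have a fitted effect of over 50% in size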; note: potency is the fitted concentration of half-maximal effect
Outline: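 Thallium-flux (FluxOR) read-out on FDSS: fluorescence read 10 s before and 2 min after stimulation buffer. hERG-BacMam-transduced U2OS cells, compound exposure about 10 min. AC50 by standard Hill equation.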

[8] = Validation of Assay for Modulators of Lamin A Splicing (AID 1459; active = well fitted curve in the direction sought with a large enough effect in the signal ratio; the % refers to the signal ratio;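 note: cells exposed to compound for two days before reading; ratio rise marks activators and ratio drop marks inhibitors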); conditions: Lamin A splicing dual RFP/GFP fluorescence reporter; series mostly up to 9.22 µM
Outline: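 Readout: ratio of GFP (500-530 nm) to RFP (575-640 nm) total object intensity by 488 nm laser-scanning cytometry after 48 hrs. Cells were HeLa S3 clones carrying lamin A-EGFP minigene plus DsRed2 viability reporter; vehicle 0.5% DMSO final.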

[9] = molecular target: Endonuclease 4 (Escherichia coli (strain K12)) (UniProt P0A6C1); test: Counterscreen for APE1 Inhibitors: qHTS Validation Assay for Inhibitors of Endonuclease IV (AID 1708); conditions: E. coli endonuclease IV, DNA cleavage fluorescence; series mostly up to 57.1 µM
Outline: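 Incision of a double-stranded 50 nM TAMRA/BHQ-2 abasic substrate was followed kinetically (525/598 nm, reads every 60 s) after 15 min enzyme–compound preincubation with 2 nM EndoIV in pH 7.5 Tris buffer with MgCl2, DTT and Tween-20; concentration-response format.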

[10] = qHTS Assay for Modulators of Human Peripheral Myelin Protein 22 (PMP22) Expression/Activity (AID 1967; active = well fitted curve in the direction sought with a large enough effect in the signal ratio; the % refers to the signal ratio); conditions: Cell-based PMP22 reporter, dual-color luciferase ratio, mouse Pmp22 promoter in mouse Schwann cells; series mostly up to 115 µM
Outline: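 Mouse MSC80 Schwann line, Pmp22 promoter–CBG68 reporter, EF-alpha–CBR internal control. 24h compound exposure, 37 °C/5% CO2, DMEM + 10% FBS. Readout: corrected green/red luminescence ratio, normalized to untreated cells; concentration-response curves fitted and classified.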

[11] = Quantitative high throughput screen for delayed death inhibitors of the malarial parasite plastid, 48 hour incubation (AID 488752); conditions: Plasmodium falciparum growth; series mostly up to 28.7 µM; note: nearly all actives have a fitted effect of over 65% in size
Outline: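 First, compound was pinned into RPMI 1640 medium containing 0.5% Albumax. Next, reporter-parasite-infected erythrocytes were added to 2% hematocrit and 0.1% parasitemia. After 48 h at 37 C under 5% CO2, luciferase detection reagent was added and luminescence read.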

Measured: Potency

Chain of Voltage-gated inwardly rectifying potassium channel KCNH2 (Homo sapiens) (Q12809 whole entry, looked up): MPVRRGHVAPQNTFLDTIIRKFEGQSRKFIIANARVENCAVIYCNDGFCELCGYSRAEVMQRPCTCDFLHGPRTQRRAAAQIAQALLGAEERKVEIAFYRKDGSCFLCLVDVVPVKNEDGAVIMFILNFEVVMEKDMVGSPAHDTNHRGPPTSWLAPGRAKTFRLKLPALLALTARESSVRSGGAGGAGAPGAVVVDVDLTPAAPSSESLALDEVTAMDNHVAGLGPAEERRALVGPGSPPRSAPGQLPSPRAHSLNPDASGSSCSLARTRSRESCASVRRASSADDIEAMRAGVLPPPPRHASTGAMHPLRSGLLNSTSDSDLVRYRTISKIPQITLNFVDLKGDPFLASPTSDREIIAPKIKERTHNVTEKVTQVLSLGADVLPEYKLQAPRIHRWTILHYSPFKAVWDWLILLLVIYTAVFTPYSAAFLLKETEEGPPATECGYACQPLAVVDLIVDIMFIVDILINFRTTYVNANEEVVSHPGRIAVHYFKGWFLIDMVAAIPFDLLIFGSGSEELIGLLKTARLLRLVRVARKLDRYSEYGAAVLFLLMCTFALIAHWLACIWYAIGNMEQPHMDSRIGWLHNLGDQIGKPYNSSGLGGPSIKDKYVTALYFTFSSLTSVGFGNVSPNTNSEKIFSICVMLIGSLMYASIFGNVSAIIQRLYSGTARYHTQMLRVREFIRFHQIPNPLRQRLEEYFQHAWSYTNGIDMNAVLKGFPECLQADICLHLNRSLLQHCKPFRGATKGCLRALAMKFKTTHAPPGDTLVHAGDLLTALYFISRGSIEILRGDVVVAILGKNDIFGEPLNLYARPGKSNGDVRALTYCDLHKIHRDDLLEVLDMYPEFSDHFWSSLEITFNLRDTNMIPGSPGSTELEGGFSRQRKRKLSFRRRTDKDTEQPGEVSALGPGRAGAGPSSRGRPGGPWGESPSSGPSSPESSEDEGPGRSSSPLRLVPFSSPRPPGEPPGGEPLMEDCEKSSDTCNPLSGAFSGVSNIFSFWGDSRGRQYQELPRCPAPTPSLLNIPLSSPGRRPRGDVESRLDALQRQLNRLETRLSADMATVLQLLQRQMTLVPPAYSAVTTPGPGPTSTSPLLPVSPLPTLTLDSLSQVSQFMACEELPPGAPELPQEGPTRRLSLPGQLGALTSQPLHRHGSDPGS
Chain of Luciferin 4-monooxygenase (Photinus pyralis) (P08659 whole entry, looked up): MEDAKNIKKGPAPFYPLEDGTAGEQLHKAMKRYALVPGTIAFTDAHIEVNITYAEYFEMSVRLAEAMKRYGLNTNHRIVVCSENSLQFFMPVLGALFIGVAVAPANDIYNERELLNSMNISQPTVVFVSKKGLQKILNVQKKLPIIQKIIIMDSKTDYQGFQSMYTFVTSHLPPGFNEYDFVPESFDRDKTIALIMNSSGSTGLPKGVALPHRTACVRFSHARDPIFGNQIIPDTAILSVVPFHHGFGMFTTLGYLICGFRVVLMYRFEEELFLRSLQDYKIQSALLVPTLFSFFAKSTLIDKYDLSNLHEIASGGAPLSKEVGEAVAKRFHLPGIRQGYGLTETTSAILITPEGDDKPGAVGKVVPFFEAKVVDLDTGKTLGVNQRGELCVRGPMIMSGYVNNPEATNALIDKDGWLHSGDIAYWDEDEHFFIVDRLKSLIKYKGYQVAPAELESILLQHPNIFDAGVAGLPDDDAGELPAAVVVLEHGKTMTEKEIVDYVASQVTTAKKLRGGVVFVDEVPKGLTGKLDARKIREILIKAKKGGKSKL

CCN1C[C@]2(COC)[C@H](O)C[C@H](OC)[C@]34C1C([C@H](OC)[C@H]23)[C@]1(OC(C)=O)C2[C@@H](OC(=O)c3ccccc3)C(O)(C[C@H]24)[C@@H](OC)[C@@H]1O
not listed: [1] | [2] | [3] | [7] | [8] | [9] | [10] | [11]
inactive: all other assays above

CC(C)(c1ccc(OCC2CO2)cc1)c1ccc(OCC2CO2)cc1 (configuration not stated)
active: [7] 28.2 µM

O=C(O)c1ccccc1-c1c2cc(Br)c(=O)cc-2oc2[c]([Hg])c(O)c(Br)cc12
inactive: [5] | [6] | AA1029 | CP211 | CP217 | CP252 | CP260 | CP315 | JCK | N140 | TAB165

CC(C)[C@@]1(NC(=O)[C@H]2CC3c4cccc5[nH]cc(c45)C[C@H]3N(C)C2)O[C@@]2(O)C3CCCN3C(=O)[C@@H](Cc3ccccc3)N2C1=O (some centres not stated)
active: [5] 5.1 µM | AA1029 3.16 µM | CP211 6.01 µM | CP217 3.98 µM | CP252 3.98 µM | CP260 3.16 µM | CP315 9.53 µM | JCK 7.94 µM | N140 0.447 µM | TAB165 0.562 µM
inactive: [4] | [6]

CP(=O)(O)CCCN
active: [2] 2.82 µM
inactive: [8] | [9] | [10] | [11] | [7]

COc1ccc2[nH]cc(CCN(C)C)c2c1
inactive: [8] | [9] | [1] | [10] | [3] | [11] | [7]

Cc1nnc2n1-c1sc(Br)cc1C(c1ccccc1Cl)=NC2
inactive: [4]

CN1CCN(c2ccc3ccccc3n2)CC1
inactive: [8] | [9] | [10] | [11]
